Experiment [1] relates to DLD1. Kind of experiment: cell viability (CellTiter-Glo) relative to plate median (fraction of plate median); higher = more viable cells. The note with it: 5 µM; treatment time 24 h; reporter: 7TFP. In short, it runs like this:
(§1)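 Library compounds were added at a final concentration of 5 µM for 24 h to colorectal cancer cells stably transduced with a lentiviral TCF/Wnt firefly luciferase reporter. Reported values are firefly luciferase or CellTiterGlo luminescence, normalised per well to the plate median. Each value averages two independent replicates.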

The subject of a further experiment is HCT116. The description is as above. The note with it: 5 µM; treatment time 24 h; reporter: TCF4/Wnt. Summed up:
as §1

Experiment [2] relates to SW480. The experiment is described as above. Conditions: 5 µM; treatment time 24 h; reporter: 7TFP. Summed up: as §1
Experiment [3] has as its system DLD1. Kind of experiment: TCF/Wnt firefly luciferase reporter signal relative to plate median (fraction of plate median); higher = higher Wnt reporter signal. The note with it: 5 µM; treatment time 24 h; reporter: 7TFP. Summed up: as §1
Experiment [4] has as its system SW480. The experiment is described as above. The note with it: 5 µM; treatment time 24 h; reporter: 7TFP. In short, it runs like this: as §1

± gives the standard deviation of the averaged measurements.

The values that follow come from the supplement of paper PMC6522484.

On to `C=CC(C1=CC(=O)C(OC)=CC1=O)c1ccc(OC)cc1` (stereo not given), for which the results for the cell viability in the experiment on DLD1 [1], with HCT116 and in the experiment on SW480 [2] were 1.06 ± 0.035, 1.13 ± 0.085 and 1.03 ± 0.054, respectively. For the same compound, the “TCF/Wnt firefly luciferase reporter signal” value was found to be 0.988 ± 0.059 in the experiment with DLD1 [3] and 1 ± 0.11 with SW480 [4].
With `OCCOCCN1CCN(C(c2ccccc2)c2ccc(Cl)cc2)CC1` (stereo not given), the cell viability worked out at 0.978 ± 0.045 with DLD1 [1], 1.07 ± 0.014 in the experiment on HCT116 and 1.01 ± 0.026 in the experiment with SW480 [2]. Moreover, the “TCF/Wnt firefly luciferase reporter signal” value turned out to be 1.03 ± 0.021 in the experiment with DLD1 [3] and 1.075 ± 0.0071 in the experiment on SW480 [4].
Take `CCc1nc(N)nc(N)c1-c1ccc(Cl)cc1`: the cell viability was 0.972 ± 0.082 in the experiment with DLD1 [1], 0.999 ± 0.03 in the experiment with HCT116 and 1.02 ± 0.021 with SW480 [2]. Further, the “TCF/Wnt firefly luciferase reporter signal” value in the experiment on DLD1 [3] turned out to be 1.1 ± 0.23; with SW480 [4], 1.1 ± 0.042.
In the same order, the values of `O=C(O)c1cc(-c2ccc(F)cc2F)ccc1O` are 0.973 ± 0.0042, 1.07 ± 0.057, 1.01 ± 0.021, 1.32 ± 0.13 and 1.16 ± 0.021.
In the same order, the values of `CC(CCC(=O)O)C1CCC2C3CCC4CC(O)CCC4(C)C3C=CC12C` (stereo not given) are 1.03 ± 0.021, 0.943 ± 0.12, 1.005 ± 0.0071, 0.902 ± 0.071 and 0.964 ± 0.02.
On to `CN(C)CCc1c[nH]c2ccc(Cn3cncn3)cc12`, for which the cell viability with DLD1 [1] is 0.968 ± 0.011; in the experiment with HCT116, 1.09 ± 0.064; in the experiment on SW480 [2], 1.03 ± 0.042. Further, the “TCF/Wnt firefly luciferase reporter signal” value came to 1.09 ± 0.2 in the experiment on DLD1 [3] and 1.07 ± 0.099 in the experiment on SW480 [4].
In the same order, the values of `CNCCC(Oc1ccc(C(F)(F)F)cc1)c1ccccc1` (stereo not given) are 0.9505 ± 0.00071, 0.952 ± 0.12, 0.948 ± 0.069, 1.2 ± 0.26 and 0.993 ± 0.052.
In the same order, the values of `COc1cc2c(=O)c(-c3ccc4c(c3)OCO4)coc2c(OC)c1OC` are 1.05 ± 0.05, 1.01 ± 0.073, 1 ± 0.011, 0.94 ± 0.05 and 0.922 ± 0.026.
In the case of `CC(=O)NCCc1ccccc1` [N-Acetyl-phenylethylamine], the cell viability in the experiment with DLD1 [1] turned out to be 1.04 ± 0.014; in the experiment on HCT116, 1.01 ± 0.12; with SW480 [2] it was 1.02 ± 0.072. For the same compound, the “TCF/Wnt firefly luciferase reporter signal” value in the experiment on DLD1 [3] stood at 1.03 ± 0.028; in the experiment on SW480 [4], 1.02 ± 0.079.
On to `COC(=O)C[C@H]1C(C)(C)[C@@H](OC(C)=O)[C@@H]2CC3=C4CC(=O)O[C@@H](c5ccoc5)[C@]4(C)CC[C@@H]3[C@@]1(C)C2=O`, for which the figures for the cell viability with DLD1 [1], in the experiment on HCT116 and in the experiment on SW480 [2] were 0.9945 ± 0.0078, 1.045 ± 0.0071 and 0.963 ± 0.018, respectively. In addition, the “TCF/Wnt firefly luciferase reporter signal” value in the experiment with DLD1 [3] was 0.993 ± 0.067; in the experiment with SW480 [4], 0.95 ± 0.041.
As to `COc1cc(C)c(C(=O)Oc2cc(C)c(C(=O)O)c(O)c2C)c(O)c1C=O`, the results for the cell viability in the experiment on DLD1 [1], in the experiment with HCT116 and with SW480 [2] were 1.06 ± 0.014, 0.9725 ± 0.0021 and 1.03 ± 0.014, respectively. In addition, the “TCF/Wnt firefly luciferase reporter signal” value in the experiment on DLD1 [3] was found to be 1.06 ± 0.078; in the experiment with SW480 [4], 1.12 ± 0.085.
In the same order, the values of `Clc1cccc(Cl)c1NC1=NCCN1` are 0.987 ± 0.033, 0.925 ± 0.16, 0.988 ± 0.013, 1.065 ± 0.0071 and 1.01 ± 0.11.
With `Nc1nc2c(ncn2[C@H]2C[C@H](O)[C@@H](CO)O2)c(=O)[nH]1` [Desoxyguanosin], the cell viability in the experiment on DLD1 [1] was determined as 1 ± 0.013; in the experiment with HCT116, 1.01 ± 0.11; with SW480 [2] it was 1.004 ± 0.0078. The “TCF/Wnt firefly luciferase reporter signal” value came out at 0.989 ± 0.016 in the experiment with DLD1 [3] and 0.997 ± 0.018 with SW480 [4].
`OC[C@@H](O)[C@@H](O[C@@H]1O[C@H](CO)[C@H](O)[C@H](O)[C@H]1O)[C@H](O)[C@@H](O)CO`: the cell viability with DLD1 [1] turned out to be 1.02 ± 0.038; with HCT116, 0.904 ± 0.067; in the experiment on SW480 [2], 0.979 ± 0.021. Besides, the “TCF/Wnt firefly luciferase reporter signal” value in the experiment on DLD1 [3] came to 0.781 ± 0.083; in the experiment with SW480 [4], 1.03 ± 0.1.
With `CN(C)CCN(Cc1ccccc1)c1ccccn1`, the cell viability in the experiment with DLD1 [1] was determined as 0.9435 ± 0.0078; with HCT116 it was 0.925 ± 0.13; in the experiment on SW480 [2], 1 ± 0.022. Also, the “TCF/Wnt firefly luciferase reporter signal” value in the experiment with DLD1 [3] is 1 ± 0.25; in the experiment with SW480 [4], 1.03 ± 0.05.
`NC[C@@H]1O[C@H](O[C@H]2[C@@H](O)[C@H](O[C@@H]3[C@@H](O)[C@H](N)C[C@H](N)[C@H]3O[C@H]3O[C@H](CO)[C@@H](O)[C@H](O)[C@H]3N)O[C@@H]2CO)[C@H](N)[C@@H](O)[C@@H]1O`: the cell viability with DLD1 [1] is 1.1 ± 0.035; with HCT116, 0.975 ± 0.064; in the experiment with SW480 [2] it was 1.065 ± 0.0071. Also, the results for the “TCF/Wnt firefly luciferase reporter signal” value with DLD1 [3] and in the experiment on SW480 [4] were 0.901 ± 0.043 and 0.995 ± 0.11, respectively.
In the same order, the values of `C[C@]1(O)CC(=O)c2c(ccc3c2C(=O)c2cccc(O)c2C3=O)C1` [Tetrangomycin; Benzanthramycin; LL-AE-705-Y] are 0.822 ± 0.019, 0.978 ± 0.14, 1 ± 0.067, 0.853 ± 0.065 and 1.01 ± 0.045.
Turning to `O=C1c2c(O)ccc(O)c2C(=O)c2c(NCCNCCO)ccc(NCCNCCO)c21`, the results for the cell viability in the experiment with DLD1 [1], in the experiment on HCT116 and in the experiment with SW480 [2] were 1.09 ± 0.078, 0.635 ± 0.19 and 0.997 ± 0.018, respectively. Also, the figures for the “TCF/Wnt firefly luciferase reporter signal” value in the experiment with DLD1 [3] and with SW480 [4] were 0.936 ± 0.03 and 0.436 ± 0.04, respectively.
For `C=C1C2CCC3(C)C(c4ccoc4)OC(=O)CC13OC1CC(=O)C(C)(C)C(CC(=O)OC)C12C` (stereo not given), the cell viability with DLD1 [1] is 0.97 ± 0.012; with HCT116 it was 0.934 ± 0.0099; in the experiment with SW480 [2], 0.925 ± 0.044. The “TCF/Wnt firefly luciferase reporter signal” value with DLD1 [3] was 1.04 ± 0.12; in the experiment on SW480 [4] it was 1.09 ± 0.13.
Take `COC(=O)C[C@H]1C(C)(C)C2(O)OC34CC2C(=O)[C@]1(C)C3CC[C@]1(C)C4=CC(=O)O[C@H]1c1ccoc1` (stereo partly drawn) [8beta-HYDROXYCARAPIN, 3,8-HEMIACETAL]: the values for the cell viability in the experiment with DLD1 [1], in the experiment on HCT116 and in the experiment on SW480 [2] were 1.02 ± 0.014, 1.07 ± 0.11 and 0.9895 ± 0.0092, respectively. Besides, the figures for the “TCF/Wnt firefly luciferase reporter signal” value in the experiment with DLD1 [3] and in the experiment with SW480 [4] were 0.866 ± 0.067 and 0.816 ± 0.019, respectively.
For `COc1ccc(-c2oc3c(CC=C(C)C)c(O[C@@H]4O[C@H](CO)[C@@H](O)[C@H](O)[C@H]4O)cc(O)c3c(=O)c2O[C@@H]2O[C@@H](C)[C@H](O)[C@@H](O)[C@H]2O)cc1`, the cell viability in the experiment with DLD1 [1] was 1.03 ± 0.014; with HCT116, 1.1 ± 0.085; in the experiment on SW480 [2] it was 0.957 ± 0.048. The “TCF/Wnt firefly luciferase reporter signal” value in the experiment with DLD1 [3] was determined as 0.977 ± 0.1; in the experiment with SW480 [4] it was 0.974 ± 0.03.
In the same order, the values of `C[N+](C)(C)CCO.[Cl-]` are 0.975 ± 0.0071, 1.01 ± 0.068, 0.929 ± 0.045, 1.03 ± 0.021 and 1.1 ± 0.042.
Turning to `COc1ccc(-c2cc(=O)c3c(O)cc(O)cc3o2)cc1`, the cell viability was 1.03 ± 0.08 in the experiment with DLD1 [1], 0.935 ± 0.019 with HCT116 and 1.05 ± 0.064 in the experiment with SW480 [2]. Moreover, the “TCF/Wnt firefly luciferase reporter signal” value is 0.912 ± 0.026 in the experiment with DLD1 [3] and 1.01 ± 0.091 in the experiment on SW480 [4].
With `CCc1cccc2c3c([nH]c12)C(CC)(CC(=O)O)OCC3` (stereo not given), the cell viability worked out at 0.949 ± 0.073 with DLD1 [1], 0.957 ± 0.089 in the experiment with HCT116 and 0.921 ± 0.025 in the experiment on SW480 [2]. For the same compound, the “TCF/Wnt firefly luciferase reporter signal” value in the experiment on DLD1 [3] is 1.04 ± 0.021; in the experiment on SW480 [4], 1.08 ± 0.035.
`COc1cc(OC)c2ccc(=O)oc2c1`: the results for the cell viability in the experiment with DLD1 [1], with HCT116 and with SW480 [2] were 1.08 ± 0.057, 0.999 ± 0.2 and 1.07, respectively. The entries for the “TCF/Wnt firefly luciferase reporter signal” value in the experiment on DLD1 [3] and in the experiment with SW480 [4] were 1.02 ± 0.084 and 1.01 ± 0.071, respectively.
In the same order, the values of `COc1cccc(OC)c1C(=O)N[C@@H]1C(=O)N2[C@@H]1SC(C)(C)[C@@H]2C(=O)O` are 1.05 ± 0.071, 1.17 ± 0.042, 1.07 ± 0.035, 1.14 ± 0.21 and 1.06 ± 0.16.
Consider `OCCOCCN1CCN(C2=Nc3ccccc3Sc3ccccc32)CC1`, for which the cell viability worked out at 1.05 ± 0.094 in the experiment with DLD1 [1], 1 ± 0.15 with HCT116 and 0.991 ± 0.013 in the experiment on SW480 [2]. Besides, the figures for the “TCF/Wnt firefly luciferase reporter signal” value in the experiment with DLD1 [3] and in the experiment on SW480 [4] were 1.03 ± 0.028 and 1.08 ± 0.014, respectively.
As to `CC1(C)CC[C@]2(C(=O)O)CC[C@]3(C)C(=CC[C@@H]4[C@@]5(C)CC[C@H](O)C(C)(C)[C@@H]5[C@H](O)C[C@]43C)[C@@H]2C1`, the cell viability is 0.946 ± 0.076 with DLD1 [1], 0.955 ± 0.092 with HCT116 and 0.992 ± 0.026 in the experiment on SW480 [2]. Besides, the “TCF/Wnt firefly luciferase reporter signal” value with DLD1 [3] was 0.952 ± 0.018; in the experiment on SW480 [4], 1.04 ± 0.057.
As to `C[C@]12CCC(=O)C=C1CC[C@@H]1[C@@H]2C(=O)C[C@@]2(C)[C@H]1CC[C@]2(O)C(=O)CO`, the cell viability in the experiment on DLD1 [1] was 0.888 ± 0.14; in the experiment with HCT116 it was 1.02 ± 0.12; in the experiment on SW480 [2], 0.957 ± 0.0057. Besides, the “TCF/Wnt firefly luciferase reporter signal” value worked out at 0.914 ± 0.093 in the experiment on DLD1 [3] and 0.761 ± 0.013 in the experiment on SW480 [4].
